Results on 1 molecule are retold here after PubChem BioAssay AID1159580 (chemical genetic matrix, 2015).

A short description of the experiment: chemical genetic growth profiling, strain panel (AID 1159580).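 Also: tested at 20 µM; growth read once vehicle control cultures reached saturation at 30 °C; 1 = growth at the plate median or of vehicle wells; lower values mean less growth of the strain.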 The settings on record: S. cerevisiae deletion strains, growth OD.

Among all 5,500 compounds or so, about 2,000 (36%) were called active. Roughly 18% stayed inconclusive and do not appear here. The list shows a part of the results. Values without a mark were called inactive. Rule as the data show it: active = normalized growth mostly below about 0.91 (no sharp cut-off); inconclusive = no clear call, values can overlap the other calls; inactive = mostly above about 0.92.

With `CCCCCCCCCCCCCCCCC(C(=O)O)C(O)(CC(=O)O)C(=O)O` (stereo not drawn), the normalized growth (locus YHR030C, strain SLT2, active compounds read low) was 0.501 (active); the normalized growth (locus YHR079C, strain IRE1, active compounds read low) was 0.804 (active); the normalized growth (locus YJL095W, strain BCK1, active compounds read low) was 0.581 (active); the normalized growth (locus YJR066W, strain TOR1, active compounds read low) was 0.566 (active); the normalized growth (locus YLR113W, strain HOG1, active compounds read low) is 0.48 (active); the normalized growth (locus YNL183C, strain NPR1, active compounds read low) was 0.648 (active). The normalized growth was 0.836 (active) (locus YOR231W, strain MKK1, active compounds read low) and 0.863 (locus YPL256C, strain CLN2, active compounds read low).
